Laboratory results: PubChem BioAssay AID1345085 (National Center for Advancing Translational Sciences (NCATS), 2018)
Inconclusive results are not listed. A call without a number means that no potency is given here. The source made the active and inactive calls. Calls follow the shape of the dose curve; as a rule, active = well fitted cell-killing curve with a large enough effect; inconclusive = small, poorly fitted or top-dose-only effect, or effect the other way; inactive = no such curve, though single readings can be large or run the other way.

Test system: C33A
Test: Confirmatory qHTS for gynecologic anti-cancer compounds from libraries of approved drugs and bioactive compounds; also: nearly all actives have a fitted effect of over 55% in size
Details: gynecologic cancer cell panel viability, ATPlite luminescence, 48 h; series mostly up to 57.6 µM
Method in brief: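 Viability is measured as ATP-dependent luciferase light using ATPlite, read 15 min after reagent addition at room temperature. Compounds, in DMSO, span 57.5 uM down to 0.977 nM over 11 threefold steps for 48 h.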
Potency is read from the fitted curve at half-maximal effect.

Structure (SMILES)	Potency
CCN1CCN(Cc2ccc(-c3cc4c(NC(C)c5ccccc5)ncnc4[nH]3)cc2)CC1 (stereo not drawn)	27.3 µM (active)
CC(=O)NCC(=O)N1C2CCC1c1cc(Nc3ncc(C(F)(F)F)c(NC4CCC4)n3)ccc12 (stereo not drawn)	inactive
Cc1cnc(Nc2ccc(CN3CCOCC3)cc2)nc1Nc1cccc(S(=O)(=O)NC(C)(C)C)c1	21.7 µM (active)
CC(C)Nc1cc(-c2c[nH]c(C(=O)N[C@H](CO)c3cccc(Cl)c3)c2)c(Cl)cn1	inactive
CC(C)(C(=O)NCC(F)(F)C(F)(F)F)C(=O)NC1C(=O)Nc2ccccc2-c2ccccc21 (stereo not drawn)	inactive
OCCNC1CCCc2c1[nH]c1ccc(-c3ccccc3)cc21 (stereo not drawn)	17.2 µM (active)
CN(C)c1ccc(-c2nc3ncc(Cl)c(N4CCN(CC(=O)Nc5nccs5)CC4)c3[nH]2)cc1	inactive
OCc1ccc(-c2ccc(-c3ccc(CO)s3)o2)s1	inactive
NC(=O)c1ccc2nc(-c3ccc(Oc4ccc(Cl)cc4)cc3)[nH]c2c1	inactive
CCCc1nn(C)c2c(=O)[nH]c(-c3cc(S(=O)(=O)N4CCN(C)CC4)ccc3OCC)nc12	inactive
Cn1c(=O)c(-c2c(Cl)cccc2Cl)cc2cnc(Nc3cccc(C(=O)O)c3)nc21	5.44 µM (active)
CCN(CC)CCCC(C)Nc1c2ccc(Cl)cc2nc2ccc(OC)cc12 (stereo not drawn)	24.3 µM (active)
O=c1cc(CN2CCOCC2)occ1OCCCCCSc1ccnc2cc(C(F)(F)F)ccc12	inactive
CC1=C(/C=C/C(C)=C/C=C/C(C)=C/C(=O)Nc2ccc(O)cc2)C(C)(C)CCC1	3.85 µM (active)
CC(C)C[C@H](NC(=O)[C@@H](NC(=O)c1cccc(-c2ccccc2)n1)[C@@H](C)O)B(O)O	0.385 µM (active)
CN(C)C1CCN(C(=O)c2ccc(NC(=O)Nc3nc(N4CCOCC4)nc(N4CCOCC4)n3)cc2)CC1	0.172 µM (active)
Cc1c(C)n(Cc2ccc(-c3ccccc3C(=O)O)cc2)c2ccc(C(=O)N[C@@H](C)c3ccc([N+](=O)[O-])cc3)cc12	inactive

Structure (SMILES)	Potency
CN(C)CCC(CSc1ccccc1)Nc1ccc(S(=O)(=O)NC(=O)c2ccc(N3CCN(Cc4ccccc4-c4ccc(Cl)cc4)CC3)cc2)cc1[N+](=O)[O-] (stereo not drawn)	inactive
CN(C)CC/C=C1\c2ccccc2COc2ccccc21	inactive
CN(NC(=O)CC(=O)NN(C)C(=S)c1ccccc1)C(=S)c1ccccc1	0.0273 µM (active)
Nc1ccc(-c2ccc3ncc4ccc(=O)n(-c5cccc(C(F)(F)F)c5)c4c3c2)cn1	0.172 µM (active)
CN(c1nccc(=O)[nH]1)C1CCN(c2nc3ccccc3n2Cc2ccc(F)cc2)CC1	inactive
COC(C(=O)N1Cc2[nH]nc(NC(=O)c3ccc(N4CCN(C)CC4)cc3)c2C1)c1ccccc1 (stereo not drawn)	inactive
Nc1cccc(-c2cc3c(Oc4cccc(O)c4)ncnc3[nH]2)c1	inactive
Cc1cc(Nc2nc(N[C@@H](C)c3ncc(F)cn3)ncc2Cl)n[nH]1	inactive
COc1cccc2c1C(=O)c1c(O)c3c(c(O)c1C2=O)C[C@@](O)(C(=O)CO)C[C@@H]3O[C@H]1C[C@H](N)[C@H](O)[C@H](C)O1	1.22 µM (active)
Nc1ccccc1NC(=O)c1ccc(CNc2nccc(-c3cccnc3)n2)cc1	3.06 µM (active)
CC[C@]1(O)C[C@H]2CN(CCc3c([nH]c4ccccc34)[C@@](C(=O)OC)(c3cc4c(cc3OC)N(C=O)[C@H]3[C@@](O)(C(=O)OC)[C@H](OC(C)=O)[C@]5(CC)C=CCN6CC[C@]43[C@@H]65)C2)C1	0.306 µM (active)
COc1cc(C(=O)N2CCC(N3CCN(C)CC3)CC2)ccc1Nc1ncc2c(n1)N(C)c1ccccc1C(=O)N2C	inactive
O=C(O)c1ccc(Nc2ncc3c(n2)-c2ccc(Cl)cc2C(c2c(F)cccc2F)=NC3)cc1	inactive
COc1cc2c(Nc3ccc(NC(=O)c4ccccc4)cc3)ncnc2cc1OCCCN1CCOCC1	27.3 µM (active)
O=C1NC(=O)C(c2cnc3ccccn23)=C1c1cn2c3c(cccc13)CN(C(=O)N1CCOCC1)CC2	inactive
O=C(CCCCCCNC(=O)c1cnc(N(c2ccccc2)c2ccccc2)nc1)NO	10.9 µM (active)
